Data: PubChem BioAssay AID504465 (National Center for Advancing Translational Sciences (NCATS), 2011)
Hit rate of the full screen: of about 2,100 compounds, about 210 (10%) were called active. Another 53% or so got no clear call; they are omitted. The list shows a part of the results. Values without a mark were called inactive. The call rests on the fitted dose curve; in most records, active means well fitted inhibition curve with a large enough effect; inconclusive means small, poorly fitted or top-dose-only effect, or effect the other way; inactive means no such curve, though single readings can be large or run the other way.

Experiment: IN Cell qHTS Assay for Inhibitors of the mTORC1 Signaling Pathway in MEF (Tsc2-/-, p53-/-) Cells: Sytravon; further: nearly all actives have a fitted effect of over 60% in size
Details: phospho-rpS6 immunofluorescence, 24 h; series mostly up to 38.3 µM; activity, negative = inhibition: at the top concentration
Summary of the method: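 Immunofluorescence of rpS6 phosphorylation (Ser235/236) in mouse embryonic fibroblasts lacking Tsc2 and p53, after 24 h compound exposure; Hoechst-normalized signal imaged, each well scored as % active cells relative to rapamycin (7.5 nM) and DMSO controls.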
Potency means the concentration at half of the fitted maximal effect.

SMILES | activity, negative = inhibition | Potency
CC(C)CN(CC(C)C)S(=O)(=O)c1ccc(C(=O)Nc2sc3c(c2C(N)=O)CC(C)(C)NC3(C)C)cc1 | 6.25% | 
CN(C)c1ccc(NC(=O)Cn2cc(S(=O)(=O)Cc3ccccc3Cl)c3ccccc32)cc1 |  | 10.4 µM (active)
CCc1cccc(NC(=O)Cn2c(=O)n(CCC(=O)NCc3ccccc3Cl)c(=O)c3sccc32)c1 | -100% | 
CC(C)C(=O)OC1=CN(Cc2ccccc2)S(=O)(=O)c2ccccc21 | 1.95% | 
Cc1cc(C)cc(OCC(=O)Nc2ccc(-c3nc4ncccc4o3)cc2C)c1 | -21.9% | 
CCN(CC)CCCNC(=O)c1ccc(-c2nc(CN3CCc4ccccc43)c(C)o2)cc1 |  | 13.1 µM (active)
COc1ccc(CNc2oc(COc3cccc(C)c3)nc2C#N)cc1 |  | 3.69 µM (active)
COc1ccc(CCNC(=O)c2ccc3c(c2)N=C(C)c2cc(C)ccc2S3)cc1OC | -12% | 
Cc1ccc(S(=O)(=O)Nc2cccc(-c3ccc(N4CCC(C)CC4)nn3)c2)s1 | 1.3% | 
Cc1cc(=O)n(CC(=O)N2CCN(c3ccccc3F)CC2)c2c1c(C)nn2C | -5.56% | 
CCCCN1C(=O)C(O)(c2c(C)[nH]c3ccccc23)c2cc(Br)ccc21 (stereo unspecified) | -16.3% | 
Cc1ccc(CN2CCC(CNC(=O)Nc3ccc(Cl)cc3)C2)cc1 (stereo unspecified) | -64.5% | 
COC(=O)c1ccc(C2C=C(c3ccc(Cl)cc3)Nc3nc4ccccc4n32)cc1 (stereo unspecified) | 0% | 
Cc1ccc(Cn2c(=O)n(CCCCC(=O)NCc3ccccc3Cl)c(=O)c3ccccc32)cc1 | -34.5% | 
CCCCN(CCCC)CCCNC(=O)c1cc(-c2ccc(Cl)s2)nc2ccccc12 | 25.2% | 
O=C(Nc1ccc(Cl)cc1)c1cc(S(=O)(=O)N2CCCc3ccccc32)ccc1F | 6.25% | 
CCS(=O)(=O)c1ncc(Cl)c(C(=O)N(Cc2ccccc2)c2ccc(OC)cc2)n1 |  | 3.29 µM (active)
CCc1ccc(Sc2cc(C(=O)NCCCN3CCCC(C)C3)c3ccccc3n2)cc1 (stereo unspecified) | 6.25% | 
C#CCOc1c(Br)cc(C2C(C(=O)OC)=C(C)NC3=C2C(=O)c2ccccc23)cc1OCC (stereo unspecified) | 15.3% | 
CCc1ccc(NC(=O)c2cc(S(=O)(=O)NC3CCCC3)ccc2F)cc1 | 6.25% | 
Cc1cccc(C2C=C(c3ccc(C)c(C)c3)Nc3nnnn32)c1 (stereo unspecified) | 0% | 
Cc1cccc(CN2CCC(CNc3ncnc4onc(-c5ccc(Cl)cc5)c34)CC2)c1 |  | 7.36 µM (active)
Cc1nnc(NC(=O)CSCc2cc(=O)c3ccccc3[nH]2)s1 | 14.3% | 

SMILES | activity, negative = inhibition | Potency
Cc1ccc(/C=C(\C#N)C(=O)Nc2ccc(Br)cc2)o1 | -12.4% | 
Cc1ccc(NC(=O)CCNS(=O)(=O)c2cccc3nonc23)cc1Cl | 5.36% | 
Cc1noc2ncnc(N3CCN(c4ccccc4F)CC3)c12 | -0.0728% | 
Cc1ccc(-n2ncc(C(=O)NCCCN3CCc4ccccc4C3)c2C2CCN(C(=O)OC(C)(C)C)CC2)cc1C |  | 20.7 µM (active)
COc1ccc(Nc2nc(Nc3ccc(OC)cc3OC)nc(N3CCOCC3)n2)c(OC)c1 |  | 1.31 µM (active)
CCOC(=O)N1CCc2c(sc3c2C(=O)NC(c2ccc(C(=O)OC)cc2)N3)C1 (stereo unspecified) | -10.6% | 
Cc1cccc(Cc2c(C)nc3nc(SCC(=O)NCc4ccc(F)cc4)nn3c2C)c1 | -21.1% | 
CSc1cccc(Nc2cc(C(=O)NCCCN(Cc3ccccc3)C(C)C)c3ccccc3n2)c1 | 0% | 
O=C(NCCc1ccccc1)c1ccc(Cn2c(SCc3ccccc3)nc3cccnc32)cc1 | -23.6% | 
COc1ccc(C(=O)NCC(c2ccc(Cl)cc2)N2CCCCC2)cc1 (stereo unspecified) | -16.4% | 
CCC(C)S(=O)(=O)c1oc(-c2ccc(F)cc2)nc1S(=O)(=O)c1ccc(F)cc1 (stereo unspecified) |  | 1.04 µM (active)
COc1cccc(-c2cc(C(=O)Nc3ccn(Cc4ccc(C)cc4)n3)no2)c1 | 24.6% | 
CC(C)(C)c1ccc(NC(=O)CSc2nnc3scc(-c4ccccc4)n23)cc1 | 29.3% | 
Cc1nnc(SCC(=O)NCc2ccccc2F)c2nn(-c3ccc(Cl)cc3)c(C)c12 | 0% | 
Fc1ccc(Nc2nc(Nc3ccc(F)cc3)nc(N3CCOCC3)n2)cc1 |  | 0.521 µM (active)
CCN(CC)CCNC(=O)c1ccc(-n2c(-c3ccccc3)cc3c2CCCC3)cc1 | -15.2% | 
Cc1ccccc1C1CC(=O)Nc2ccc3ccccc3c21 (stereo unspecified) | -6.74% | 
CCOC(=O)C1=C(C)NC(=O)NC1c1cn(-c2ccccc2)nc1-c1ccc(OC(C)C)cc1 (stereo unspecified) | 2.95% | 
COc1ccccc1N1CCN(S(=O)(=O)c2ccc(-n3cnnn3)cc2)CC1 | -7.47% | 
O=C(Nc1nnc(SCc2cc(=O)c3ccccc3[nH]2)s1)c1ccccc1 | -6.25% | 
CCN(CC)CCNC(=O)c1cn(CCOC)c(=O)c2c1c1ccccc1n2C | 18.4% | 
CCCCC(=O)OC1=C(C(=O)c2ccccc2)N(CCC)S(=O)(=O)c2ccccc21 | -13.9% | 
CCOc1cc(CNC(=O)c2ccc(C)c(NC(=O)c3nsc4ccccc34)c2)ccc1OC | -1.04% | 
